A selection: hits, their analogues and other compounds. The true share with any hit is near 3.5%.
TEAD-YAP inh = TEAD-YAP interaction inhibition, primary screen, TEAD-YAP interaction inhibitor project, luminescence, HEK-TIYL cells; inhibition, % at 9.12 µM; AID 1259422, 2018; hit rate 1.4% among 640,000; TEAD-Gal4/YAP UAS-luciferase luminescence; in the data active = inhibition above about 32%;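 also: 0% = median of test compound wells and 100% = reference inhibitor wells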
MITF primary = MITF inhibitors, primary screen, biochemical, AlphaScreen, human. Microphthalmia-associated transcription factor (Homo sapiens), O75030. AID 1259374, 2018. inhibition, % at 2.6 µM. AlphaScreen MITF homodimerization, bead proximity signal. hit rate 0.91% among 650,000; in the data active = inhibition above about 50%;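 also: 0% = vehicle wells with protein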
FBW7 activator = FBW7 E3 ligase activators, primary screen, biochemical, AlphaScreen, human | F-box/WD repeat-containing protein 7 (Homo sapiens), Q969H0 | hit rate 0.13% among 650,000 | normalized activity (activation), % at 26.1 µM | AID 1259310, 2017 | AlphaScreen FBW7–phospho-cyclin E peptide binding, activator screen; in the data active = normalized activity above about 1.9%;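 also: purified mutant Fbw7 with reduced substrate affinity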
GPR151 ag = activators of human GPR151, primary screen, cell-based, PathHunter beta-arrestin, luminescence | hit rate 1% among 650,000 | PathHunter beta-arrestin GPR151 cells | activation, % at 11.2 µM | AID 1508602, 2020; in the data active = activation above about 4.9%;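 also: 0% = median of compound wells and 100% = cells with positive control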
The depositor's hits bear a star; ! = a repeat was not active.

SMILES	TEAD-YAP inh	MITF primary	FBW7 activator	GPR151 ag
Cc1nnc(SCC(=O)c2cc(C)n(Cc3cccs3)c2C)s1	62*	2	0	1
OCCN1CCN(C(c2ccccn2)c2ccc3cccnc3c2O)CC1 (configuration not stated)	10	93*	-1	0
O=C(Nc1ccc(Cc2ccncc2)cc1)c1ccc([N+](=O)[O-])cc1	7	-7	0	0
Oc1ccc(-c2csc(Nc3ccccc3)n2)cc1O	-15	66*	0	1
COc1ccc(/C=C/C(=O)Nc2ccc([N+](=O)[O-])cc2OC)cc1Br	3	6	0	0
CCOC(=O)c1sc(NC(=O)CSc2nnc(CNC(=O)c3ccco3)n2-c2cc(C)ccc2C)c(C(=O)OCC)c1C	-6	15	1	-1
CCOC(=O)C1=C(O)/C(=C/c2ccc3c(c2)OCO3)SC1=Nc1cccc(Cl)c1	2	-5	0	1
O=C(Nc1nnc(C23CC4CC(CC(C4)C2)C3)s1)c1ccccc1Cl	9	5	0	0
O=C(CN1CCC(NC(=O)c2ccco2)CC1)Nc1ccccc1F	1	-3	0	1
Cc1ccc(S(=O)(=O)Oc2cccc(C=C3C(=O)NC(=O)NC3=O)c2)cc1	-31	-6	0	-1
O=C(Nc1ccc2nc3n(c(=O)c2c1)CCCCC3)c1c(F)ccc([N+](=O)[O-])c1F	36*	9	0	0
Cc1nn2c(=O)/c(=C\c3ccccn3)sc2nc1=O	-2	70*	0	1
CCCCC(=O)NC(c1cccs1)c1ccc2cccnc2c1O (configuration not stated)	88*	49	-1	-1
c1ccc(-c2cc(NC3CC3)nc(-c3ccccn3)n2)cc1	92*	6	-1	-1
O=C1CCCC2=C1C(c1cccc(Br)c1)Nc1ccccc1N2 (configuration not stated)	-2	14	0	0
COCCN(CC(=O)NCCc1ccccc1)C(=O)CCC(=O)Nc1cc(C)ccn1	33*	1	0	4
O=C(C1CCOC1)N1CCC(CO)(Cc2cccc(F)c2)CC1 (configuration not stated)	-4	3	0	1
CCOC(=O)CCNC(=O)N1CCC(CCCc2ccccc2)(C(=O)OCC)CC1	-9	6	0	0
COCCNc1ccnc2c(-c3ccccc3Cl)cnn12	58*	0	0	1
COc1cc(Cc2nc3cc(C)c(C)cc3[nH]c2=O)cc(OC)c1OC	55*	4	0	-1
Cc1ccc(/C(O)=C2\C(=O)C(=O)N(c3ccccn3)C2c2ccc(C(C)(C)C)cc2)cc1 (configuration not stated)	44*	-9	0	-1
COc1ccc2nc3sc(C(=O)N4CCN(c5ccccc5OC)CC4)c(N)c3cc2c1	-2	0	0	-1
O=Cc1ccc(-c2ccc(C(=O)O)c(O)c2)o1	3	86*	0	-1
O=C(Nc1cccc(OC(=O)c2ccc(F)c(S(=O)(=O)N3CCOCC3)c2)c1)c1ccccc1	32*	-3	0	-1
COCCNC(=S)Nc1ccc(C)c([N+](=O)[O-])c1	-1	-11	0	0
SMILES	TEAD-YAP inh	MITF primary	FBW7 activator	GPR151 ag
NC(=O)c1ccc(-c2nc(NCc3cccnc3)c3ncn(Cc4ccc(C(F)(F)F)cc4)c3n2)cc1	46*	-4	1	-1
CC(=O)Nc1ccc(-c2nc3ccc(NC(C)=O)cc3s2)cc1	-50	-15	1	2
COc1ccc(NC(=O)Oc2ccccc2)cc1OC	0	2	0	0
CCCOc1ccc(C2C(C(=O)OC)=CN(CCC)C=C2C(=O)OC)cc1	-5	6	3.0*	2
CCC(=O)Nc1ccc(C(=O)Nc2ccc(C#N)cc2)cc1	-3	-4	0	0
Cn1c(=O)c2nc3ccc(NC(=O)CCC(=O)O)cc3nc2n(C)c1=O	-1	21	0	0
Nc1ccccc1-c1nc2ccccc2c(=O)o1	-24	22	2.4*	-3
c1cncc(CCNc2ccnc3c(-c4ccc5ccccc5c4)cnn23)c1	59*	-8	0	0
Cc1cc(C)c2oc(-c3cccc(NC(=O)COc4cc(C)c(Cl)c(C)c4)c3)nc2c1	42*	-16	0	0
C/C(CC(=O)NC1CCCC1)=N\NC(=O)C(=O)NCCO	-5	-5	0	0
CCOC(=O)CSc1nc2cc(C(=O)NCc3ccccc3Cl)ccc2c(=O)n1Cc1ccccc1	-2	6	0	1
COc1cc(NC(=O)c2nnn(Cc3ccc(Br)cc3)c2N)cc(OC)c1	-9	-10	0	0
Cc1cc(/C=C2\C(=O)NC(=O)N(Cc3ccco3)C2=O)c(C)n1C1CC1	-4	62*	-1	-2
CC(C)(C)C1(C)OC(=O)C(=Cc2ccco2)C(=O)O1 (configuration not stated)	10	-2	0	1
Cc1cc(C(=O)N/N=C2\CCCC(=O)C2)c2ccccc2n1	40*	-7	0	0
C=CCN1C=C/C(=C\C=C(C#N)C#N)c2ccccc21	13	68*	-2	-2
COc1cccc(OCCOCC(O)CN2CCN(c3ccccc3)CC2)c1 (configuration not stated)	1	15	0	-3
O=C1NC(=O)N(Cc2ccco2)C(=O)/C1=C\c1ccc(-c2ccc(Br)cc2)o1	0	70*	0	0
CCOc1ccc(S(=O)(=O)NC)c2ccccc12	-18	-3	0	0
CC(C)[C@@H](CO)Nc1ccc2ncc(-c3ccc(N)cc3)n2n1	31	9	17*	-1
CC(C)[C@@H](CO)Nc1ccc2ncc(-c3cccc(O)c3)n2n1	39*	18	0	-1
C=CCn1c(SCc2ccccc2Cl)nc2c1c(=O)[nH]c(=O)n2C	53*	9	0	0
COc1ccc2nc(N3CCC(NC4CCCCC4)CC3)nc(C)c2c1	6	-11	0	1
Cc1cc2ccccc2cc1Cn1c(-n2ccnc2)nc2c1c(=O)n(C)c(=O)n2C	6	2	0	1

Bioassay records deposited in PubChem by The Scripps Research Institute Molecular Screening Center.
